Seven compounds from PubChem BioAssay (Tox21) can be followed below.

Values without a mark were called inactive. Results filed as inconclusive are left out. Active and inactive are the calls of the source. Unless noted, calls come from the whole dose curve.

A short description of experiment [1]: Nuclear factor erythroid 2-related factor 2/antioxidant responsive element (Nrf2/ARE) small molecule agonists: qHTS cell viability counter screen in human keratinocytes (AID 1919968; active = well fitted curve in the direction sought with a large enough effect in the repeat runs; an effect the other way counts as inactive or inconclusive; note: nearly all actives have a fitted effect of over 55% in size; note: potency is the fitted concentration of half-maximal effect). The essentials:
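HaCaT ARE reporter line, 1,500 cells/well; 5 h settle, 37 C/5% CO2; cpd in DMSO pinned; 23 h exposure; CellTiter-Fluor, 1 h; fluorescence.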

Experiment [2] is described as follows: Nuclear factor erythroid 2-related factor 2/antioxidant responsive element (Nrf2/ARE) small molecule agonists: luciferase reporter gene qHTS assay in human keratinocytes (AID 1919969). Note: nearly all actives have a fitted effect of over 35% in size. Note: potency is the fitted concentration of half-maximal effect.
The target in experiment [3] is KiSS-1 receptor (Homo sapiens) (UniProt Q969F8). Nature of the experiment: Human kisspeptin (KISS1R) small molecule agonists, calcium flux assay in KISS1R-HEK293 cells (AID 1920064; active = well fitted curve in the direction sought with a large enough effect in the repeat runs; an effect the other way counts as inactive or inconclusive). The procedure, abridged: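 Stable human KISS1R HEK293 line; 18 h plating, 37 C/5% CO2; calcium dye 1 h 37 C; compound pin transfer; kinetic fluorescence Ex/Em 480/540, 3 min.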
KiSS-1 receptor (Homo sapiens), sequence (Q969F8 whole entry, looked up): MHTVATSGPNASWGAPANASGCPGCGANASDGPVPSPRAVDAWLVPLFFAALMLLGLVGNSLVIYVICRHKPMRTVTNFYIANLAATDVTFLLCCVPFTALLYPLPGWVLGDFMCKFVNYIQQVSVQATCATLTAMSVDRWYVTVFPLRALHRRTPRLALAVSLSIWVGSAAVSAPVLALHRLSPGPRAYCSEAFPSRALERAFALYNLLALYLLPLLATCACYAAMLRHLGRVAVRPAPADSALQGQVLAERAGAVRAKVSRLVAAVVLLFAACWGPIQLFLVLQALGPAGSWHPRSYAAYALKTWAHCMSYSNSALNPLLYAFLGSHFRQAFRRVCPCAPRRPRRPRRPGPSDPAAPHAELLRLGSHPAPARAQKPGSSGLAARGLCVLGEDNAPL
Experiment [4] in a line: G protein-coupled receptor (GPCR) small molecule agonists, calcium flux assay: HEK293 wild type cell line counter screen (AID 1920065). The essentials: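 Kinetic fluorescence at Ex/Em 480/540, recorded every second over 3 min, served as the read-out after compound addition. Each compound was tested at 15 concentrations in triplicate on cells pre-loaded with calcium dye for 1 h.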

The nature of experiment [5]: p53 small molecule agonists, cell-based qHTS assay with human liver microsomes: qHTS cell viability counter screen (AID 1963579). Note: nearly all actives have a fitted effect of over 45% in size. Note: potency is the fitted concentration of half-maximal effect. The essentials:
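Metabolically activated exposure: compounds, human liver microsomes and NADPH (0.5 mg/mL final apiece) were added to p53RE-bla cells seeded 5 h earlier, left 16 h at 37 C, and then assessed for viability by CellTiter-Glo luminescence.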

The target in experiment [6] is 5-hydroxytryptamine receptor 2A (Homo sapiens) (UniProt P28223). Nature of the experiment: 5-hydroxytryptamine receptor 2A (HTR2A) small molecule agonists, cell-based qHTS assay (AID 1963587). Note: nearly all actives have a fitted effect of over 30% in size. Note: potency is the fitted concentration of half-maximal effect. The procedure, abridged:
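CHO cells stably expressing human HTR2A, plated 18 h, loaded with calcium dye 1 h at 37 C. Agonist mode: compounds added and intracellular calcium fluorescence recorded kinetically for 2 min at 1 sec intervals.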

Experiment [7] deals with Muscarinic acetylcholine receptor M1 (Homo sapiens) (UniProt P11229). Nature of the experiment: Cholinergic receptor muscarinic 1 (CHRM1) small molecule antagonists, cell-based qHTS assay (AID 1963588). Note: nearly all actives have a fitted effect of over 40% in size. Note: potency is the fitted concentration of half-maximal effect. The procedure, abridged: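 CHRM1-CHO calcium-flux assay, antagonist mode. Cells were seeded 18 h, dye-loaded 1 h at 37 C and given compound for 5 min at RT, then acetylcholine was added at 50nM. FDSS fluorescence was read 3 min; 15 concentrations, three runs.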
Muscarinic acetylcholine receptor M1 (Homo sapiens), sequence (P11229 whole entry, looked up): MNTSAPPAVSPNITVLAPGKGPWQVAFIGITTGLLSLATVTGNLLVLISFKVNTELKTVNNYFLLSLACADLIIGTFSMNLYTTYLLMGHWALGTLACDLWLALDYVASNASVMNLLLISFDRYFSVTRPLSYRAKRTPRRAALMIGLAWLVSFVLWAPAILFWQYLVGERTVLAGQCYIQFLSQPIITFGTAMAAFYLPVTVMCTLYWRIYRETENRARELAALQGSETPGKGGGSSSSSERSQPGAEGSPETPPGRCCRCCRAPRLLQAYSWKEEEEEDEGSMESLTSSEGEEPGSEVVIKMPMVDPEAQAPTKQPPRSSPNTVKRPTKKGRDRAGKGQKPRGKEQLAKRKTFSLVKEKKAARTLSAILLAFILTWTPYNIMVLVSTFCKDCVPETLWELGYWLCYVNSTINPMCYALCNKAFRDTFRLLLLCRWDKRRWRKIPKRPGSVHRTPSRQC

Experiment [8] concerns the target D(2) dopamine receptor (Homo sapiens) (UniProt P14416). Nature of the experiment: Dopamine D2 receptor (DRD2) small molecule agonists, cell-based qHTS assay (AID 1963594). Note: nearly all actives have a fitted effect of over 35% in size. The essentials:
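HEK293 cells stably expressing human DRD2, pre-treated with PDE inhibitor Ro20-1724 (0.1 mM final) and compound 10 min at room temperature, then stimulated with NKH477 (200nM […]) for 30 min. cAMP read by HTRF (665/620 nm).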

Experiment [9] can be described thus: p53 small molecule agonists, cell-based qHTS assay with human liver microsomes (AID 1963577). The essentials: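 In this qHTS, p53 response-element beta-lactamase cells receive test compound together with a microsome/NADPH activating system (0.5 mg/mL final each) and are incubated 16 h at 37 C before LiveBLAzer fluorescence detection.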
A short description of experiment [10]: p53 small molecule agonists, cell-based qHTS assay with rat liver microsomes (AID 1963578). The procedure, abridged:
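Agonist mode in p53RE-bla reporter cells, with compounds co-incubated 16 h at 37 C alongside 0.5 mg/mL rat liver microsomes and 0.5 mg/mL NADPH (final), followed by a 2 h LiveBLAzer detection step.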

Experiment [11] in a line: p53 small molecule agonists, cell-based qHTS assay with rat liver microsomes: qHTS cell viability counter screen (AID 1963580). Note: nearly all actives have a fitted effect of over 45% in size. The procedure, abridged:
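Viability is assessed in parallel with the p53 reporter read: HCT-116 p53RE-bla cells receive compounds plus rat microsomes and NADPH (0.5 mg/mL final apiece), incubate 16 h at 37 C, and then CellTiter-Glo luminescence is recorded.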

The nature of experiment [12]: p53 small molecule agonists, cell-based qHTS assay (AID 1963582; active = well fitted activation curve with a large enough effect in the signal ratio in the repeat runs, not every such curve was filed as active; the % refers to the signal ratio). The procedure, abridged:
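Reporter line: p53RE-bla. Pre-incubation 5 h, 37 C, 5% CO2; compound (DMSO, pin tool) 16 h, 37 C; B/G FRET substrate 2 h RT; fluorescence intensity read.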

Experiment [13] addresses 5-hydroxytryptamine receptor 2A (Homo sapiens) (UniProt P28223). The experiment is described as follows: 5-hydroxytryptamine receptor 2A (HTR2A) small molecule antagonists, cell-based qHTS assay (AID 1963586). Note: nearly all actives have a fitted effect of over 45% in size. The essentials: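 Antagonist-mode intracellular calcium assay: DOI (4 nM) added after 5 min compound pre-incubation at room temperature to dye-loaded HTR2A-CHO cells. Fluorescence followed for 3 min, sampled every second.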

Experiment [14] deals with Muscarinic acetylcholine receptor M1 (Homo sapiens) (UniProt P11229). The experiment is described as follows: Cholinergic receptor muscarinic 1 (CHRM1) small molecule agonists, cell-based qHTS assay (AID 1963589). Note: nearly all actives have a fitted effect of over 35% in size. The procedure, abridged:
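Human M1 in stable CHO line; 18 h plating, 1 h dye load 37 C; cpd added (agonist mode); Ca2+ fluorescence kinetic read, 1 s intervals; 15 conc, 3 runs.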

Experiment [15] is described as follows: cAMP Responsive Elements (CRE) small molecule agonists, cell-based qHTS assay (AID 1963590). The procedure, abridged: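 HEK 293T CRE-bla, 2,000 cells/well, 18 h preincubation 37 C/5% CO2; cpds (DMSO) pinned, 3 h; LiveBLAzer B/G FRET substrate, 2 h RT.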
Experiment [16] can be described thus: cAMP Responsive Elements (CRE) small molecule antagonists, cell-based qHTS assay (AID 1963591; active = well fitted inhibition curve with a large enough effect in the signal ratio in the repeat runs, not every such curve was filed as active; the % refers to the signal ratio). The procedure, abridged: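 Beta-lactamase reporter read by FRET substrate (LiveBLAzer B/G) after 2 h at room temperature. CRE-bla HEK293T cells had received compound plus 0.25 uM (final) NKH477 for 3 h at 37 °C.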
Experiment [17] addresses Beta-2 adrenergic receptor (Homo sapiens) (UniProt P07550). Nature of the experiment: Adrenergic beta2 receptor (ADRB2) small molecule antagonists, cell-based qHTS assay (AID 1963592). Note: series mostly up to about 92 µM; nearly all actives have a fitted effect of over 50% in size. The procedure, abridged:
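Cells (CHO, stable ADRB2 overexpression) incubated 18-20hr at 37C; compounds added from DMSO; agonist mix (1nM isoproterenol, 100uM IBMX, 25uM Ro-20-1724) added; 0.5hr RT; d2-cAMP and anti-cAMP-cryptate added; 1hr RT; 665/615 nm read.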

Experiment [18] shares this target. The experiment is described as follows: Adrenergic beta2 receptor (ADRB2) small molecule agonists, cell-based qHTS assay (AID 1963593).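 Note: CHO cells stably overexpressing human ADRB2.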 The procedure, abridged: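 CHO cells stably over-expressing ADRB2 were plated overnight at 37C, then dosed with compounds plus a stimulation mix containing 100uM IBMX and 25uM Ro-20-1724 for 0.5hr at room temperature. cAMP was measured by HTRF competition, 1hr.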

Experiment [19] addresses D(2) dopamine receptor (Homo sapiens) (UniProt P14416). The experiment is described as follows: Dopamine D2 receptor (DRD2) small molecule antagonists, cell-based qHTS assay (AID 1963595; active = well fitted inhibition curve with a large enough effect in the signal ratio in the repeat runs, with a control signal flat; the % refers to the signal ratio; note: potency is the fitted concentration of half-maximal effect). The essentials:
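HEK293 cells stably expressing DRD2, preincubated with 0.1 mM Ro20-1724 and compounds 10 min, were stimulated with 200 nM NKH477 plus 12 nM quinpirole for 30 min at room temperature; cAMP measured by HTRF (665/620 nm).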

Experiment [20] can be described thus: p53 small molecule agonists, cell-based qHTS assay: qHTS cell viability counter screen (AID 1963581). Note: nearly all actives have a fitted effect of over 45% in size. Note: potency is the fitted concentration of half-maximal effect. The procedure, abridged:
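HCT-116 p53RE-bla cells, 4,000/well, plated 5 h before compound pin transfer; 16 h at 37 C; bla substrate 2 h RT; then CellTiter-Glo, 30 min RT, luminescence.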
% is set by controls: 0 for no effect and ±100 for the full control effect.

Beta-2 adrenergic receptor (Homo sapiens), sequence (P07550 whole entry, looked up): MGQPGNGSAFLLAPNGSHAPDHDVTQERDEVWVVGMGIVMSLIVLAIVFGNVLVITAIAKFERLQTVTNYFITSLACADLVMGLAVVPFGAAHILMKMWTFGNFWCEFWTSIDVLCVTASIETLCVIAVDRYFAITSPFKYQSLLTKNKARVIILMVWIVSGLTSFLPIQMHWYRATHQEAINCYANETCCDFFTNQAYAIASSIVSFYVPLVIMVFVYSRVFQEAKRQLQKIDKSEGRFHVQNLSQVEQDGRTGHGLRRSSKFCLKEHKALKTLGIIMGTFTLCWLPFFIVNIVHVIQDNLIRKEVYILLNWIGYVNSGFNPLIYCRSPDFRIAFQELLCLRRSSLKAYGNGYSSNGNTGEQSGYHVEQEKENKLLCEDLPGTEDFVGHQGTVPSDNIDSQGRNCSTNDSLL
5-hydroxytryptamine receptor 2A (Homo sapiens), sequence (P28223 whole entry, looked up): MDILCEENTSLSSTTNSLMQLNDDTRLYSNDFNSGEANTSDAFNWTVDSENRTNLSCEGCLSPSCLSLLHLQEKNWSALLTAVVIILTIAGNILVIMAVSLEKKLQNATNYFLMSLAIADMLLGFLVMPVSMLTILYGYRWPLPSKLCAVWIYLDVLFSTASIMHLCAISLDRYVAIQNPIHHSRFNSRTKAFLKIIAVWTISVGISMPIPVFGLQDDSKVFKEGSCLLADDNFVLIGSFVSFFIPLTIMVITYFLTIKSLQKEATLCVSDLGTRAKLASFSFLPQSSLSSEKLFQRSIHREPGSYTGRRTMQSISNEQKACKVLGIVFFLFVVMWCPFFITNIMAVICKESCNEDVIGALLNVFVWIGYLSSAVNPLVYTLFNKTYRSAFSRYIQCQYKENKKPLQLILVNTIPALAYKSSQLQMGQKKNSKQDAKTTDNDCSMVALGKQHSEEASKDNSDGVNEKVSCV
D(2) dopamine receptor (Homo sapiens), sequence (P14416 whole entry, looked up): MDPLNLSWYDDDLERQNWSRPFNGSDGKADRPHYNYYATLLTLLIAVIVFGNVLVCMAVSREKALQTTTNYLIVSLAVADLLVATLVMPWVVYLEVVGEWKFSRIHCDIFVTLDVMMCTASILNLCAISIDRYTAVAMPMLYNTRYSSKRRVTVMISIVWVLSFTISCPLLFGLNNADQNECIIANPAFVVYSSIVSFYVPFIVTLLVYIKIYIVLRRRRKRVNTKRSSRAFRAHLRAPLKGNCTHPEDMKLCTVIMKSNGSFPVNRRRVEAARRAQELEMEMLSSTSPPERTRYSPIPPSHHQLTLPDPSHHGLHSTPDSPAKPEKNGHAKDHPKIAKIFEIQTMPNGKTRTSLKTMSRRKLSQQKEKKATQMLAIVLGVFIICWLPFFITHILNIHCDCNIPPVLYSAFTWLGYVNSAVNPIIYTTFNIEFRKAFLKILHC

With `CC/C(=C(/c1ccc(O)cc1)c1ccc(OCCN(C)C)cc1)c1ccccc1`, the Potency was 18 µM (active) in [1], 26.9 µM (active) in experiment [5], 28.8 µM (active) in experiment [6] and 13.9 µM (active) in experiment [7]. Besides, the Potency result in experiment [2], in [3], in [4] and in experiment [8] was “inactive” in each case.

`O=S(=O)(O)c1cc(S(=O)(=O)O)c2ccc3c(S(=O)(=O)O)cc(S(=O)(=O)O)c4ccc1c2c43`: the activity change, negative = cytotoxicity is 0.791% [at 19 µM] in experiment [1], -2.1% [at 13.5 µM] in [5] and 1.49% [at 13.5 µM] in [11]. In experiment [2], the activity, positive = activation is -1.98% [at 19 µM]. For the same compound, the activation in [4] was 0.205% [at 11.8 µM]; in experiment [9], -0.621% [at 13.5 µM]; in experiment [10] it was -1.38% [at 13.6 µM]; in [12] it was 4.26% [at 13.5 µM]; in [6], -0.138% [at 15.9 µM]; in experiment [14], -0.115% [at 15.8 µM]. Also, the figures for the activation in experiment [15], in [18] and in experiment [8] were 0.24% [at 19 µM], -12.6% [at 19 µM] and 0.241% [at 19 µM], respectively. Moreover, the activity, negative = inhibition in experiment [13] is -5.22% [at 12.7 µM]; in [7], -5.56% [at 12.6 µM]. For the same compound, the activity change, negative = inhibition in experiment [16] was -8.72% [at 18.9 µM]; in experiment [17], 1.38% [at 19 µM]; in experiment [19], -2.86% [at 18.9 µM].

Regarding `Cc1cc(=O)c2c(O)c3c(O)cc(=O)c4c3c3c(cc(O)c1c23)C(C)(C)C=4O`, the Potency in experiment [1] is 4.11 µM (active); in experiment [6] it was 0.657 µM (active). The activity, positive = activation in [2] was 7.38% [at 19 µM]. Besides, the activation in experiment [3] is 3.73% [at 15.8 µM]; in [4], 4.32% [at 11.8 µM]; in experiment [14], 13.3% [at 15.8 µM]; in experiment [18], 3.3% [at 19 µM]; in [8] it was -19.9% [at 19 µM]. Also, the activity change, negative = cytotoxicity was -4.38% [at 13.5 µM] in [5] and -8.38% [at 13.5 µM] in [11]. The activity, negative = inhibition in [7] was 5.23% [at 12.6 µM]. In addition, the activity change, negative = inhibition was 0.889% [at 19 µM] in experiment [17] and 5.59% [at 18.9 µM] in [19].

Turning to `COCCOC(=O)CC#N`, the Potency result in experiment [1], in experiment [2], in experiment [3], in experiment [9], in [5] and in [11] was “inactive” throughout. Besides, the Potency result in experiment [20], in experiment [12], in experiment [13], in experiment [6], in experiment [7] and in experiment [15] was “inactive” throughout. Moreover, the Potency entry in experiment [16], in experiment [17], in [18], in experiment [8] and in experiment [19] was “inactive” each time.

Take `NC(N)=NCCC[C@H](N)C(=O)O`: the activity change, negative = cytotoxicity in [1] was -4.64% [at 8.39 µM]; in experiment [11], 1.88% [at 5.99 µM]; in experiment [20] it was -8.01% [at 5.99 µM]. Moreover, the activity, positive = activation in [2] is -5.37% [at 8.39 µM]. Also, the activation was -0.0198% [at 6.97 µM] in experiment [3]; 2.23% [at 5.23 µM] in experiment [4]; 2.81% [at 7.02 µM] in [6]; -0.347% [at 6.97 µM] in experiment [14]; 4.27% [at 8.39 µM] in experiment [15]; -13.5% [at 8.39 µM] in experiment [8]. For the same compound, the values for the activity, negative = inhibition in experiment [13] and in experiment [7] were 19.6% [at 5.62 µM] and -1.41% [at 5.58 µM], respectively. In addition, the activity change, negative = inhibition in experiment [16] was -3.28% [at 8.39 µM]; in experiment [17], 0.0181% [at 8.39 µM]; in experiment [19], 5.33% [at 8.38 µM].

On to `[Cl][Bi]([Cl])([c]1ccccc1)([c]1ccccc1)[c]1ccccc1`, for which the Potency in experiment [1] is 6.08 µM (active); in experiment [2], 1.53 µM (active); in experiment [5], 4.05 µM (active); in [20] it was 9.07 µM (active); in experiment [19], 13.6 µM (active). Besides, the Potency result in [4], in experiment [9], in [10], in experiment [13] and in experiment [17] was “inactive” in each case.

Take `CCCCCCCCCCCCCOC(=O)CCSCCC(=O)OCCCCCCCCCCCCC`: the activity change, negative = cytotoxicity in [1] was -1.71% [at 19 µM]; in [5] it was -3.75% [at 13.5 µM]; in [11], -0.0386% [at 13.5 µM]; in experiment [20], -3.06% [at 13.5 µM]. The activity, positive = activation in experiment [2] is 4.84% [at 19 µM]. The activation in experiment [3] is 1.75% [at 15.8 µM]; in experiment [4], -0.388% [at 11.8 µM]; in experiment [14] it was -0.105% [at 15.8 µM]; in experiment [15] it was -0.927% [at 19 µM]; in [8], 5.42% [at 19 µM]. The activity, negative = inhibition in experiment [7] was 18% [at 12.6 µM]. For the same compound, the activity change, negative = inhibition was -14% [at 18.9 µM] in experiment [16], -0.103% [at 19 µM] in [17] and -7.07% [at 18.9 µM] in [19].
